Experimental data: PubChem BioAssay (EPA / NIEHS)
Calls of active or inactive are those of the source. The calls were made as follows: active = hit-call score of the fitted dose curve at least 0.9, where 1 is the maximum; inactive = score below 0.9.

Columns and labels:
[1] = APR_HepG2_CellLoss_72hr: Apredica 72-hour HepG2 Assay for Cell Loss (AID 2282915); settings: high-content imaging
In short: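 HepG2 cells were exposed for 72 hr to compounds at 0.39–200 uM (ten concentrations, duplicate) in 0.5% v/v final DMSO. Nuclei were stained with Hoechst 33342 after 3.7% formaldehyde fixation, imaged at 20x, and counted; fits bidirectional versus DMSO.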

[2] = APR_HepG2_P-H2AX_72hr: Apredica 72-hour HepG2 Assay for H2AX Phosphorylation (AID 2282916); settings: imaging, actives raise or lower the signal;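 also: phospho-histone H2A.x immunostain intensity per cell marking DNA damage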
In short: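 HepG2; cpd 0.39–200 uM ×10 conc, duplicates; 0.5% DMSO; 72 hr. Fix 3.7% formaldehyde 30 min RT, 0.5% Triton X-100 10 min. Anti-phospho-H2A.x 1:200 + Hoechst 2 ug/mL, 60 min RT; ArrayScan imaging.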

[3] = APR_HepG2_MitoMembPot_72hr: Apredica 72-hour HepG2 Assay for Mitochondrial Membrane Potential (AID 2282917); settings: imaging, actives raise or lower the signal
In short: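 HepG2 cells exposed 72 h to compounds at 0.39–200 uM (0.5% v/v DMSO, duplicates); MitoTracker Red CMXRos 250 nM loaded 30 min before 3.7% formaldehyde fixation, imaged by HCS fluorescence. Bidirectional fit versus DMSO.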

[4] = APR_HepG2_MitoticArrest_72hr: Apredica 72-hour HepG2 Assay for Mitotic Arrest (AID 2282918); settings: high-content imaging, actives raise or lower the signal
In short: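 HepG2 cells treated 72 h at 0.39–200 uM, 0.5% DMSO final; formaldehyde-fixed, stained with Hoechst 33342 and phospho-histone H3 antibody, imaged by high-content fluorescence; bidirectional fit versus DMSO.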

[5] = APR_HepG2_MicrotubuleCSK_72hr: Apredica 72-hour HepG2 Assay for Microtubule CSK Stabilty (AID 2282919); settings: HepG2 microtubule cytoskeleton, high-content imaging, actives raise or lower the signal
In short: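 HepG2 human liver cells were dosed for 72 h at ten concentrations from 0.39 to 200 uM in duplicate (0.5% v/v DMSO final). Fixed, permeabilized cells were immunostained for alpha-tubulin (Cy5) with a Hoechst counterstain and imaged at 20x.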

[6] = APR_HepG2_P-H2AX_24hr: Apredica 24-hour HepG2 Assay for H2AX Phosphorylation (AID 2282920); settings: high-content imaging, actives raise or lower the signal
In short: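 HepG2 cells dosed 24 h at 0.39–200 uM (10 points, duplicate, 0.5% DMSO final). Formaldehyde-fixed and permeabilized, then immunostained for phospho-H2A.x with Hoechst. Fluorescence quantified by high-content imaging, fitted bidirectionally versus DMSO.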

[7] = APR_HepG2_StressKinase_72hr: Apredica 72-hour HepG2 Assay for Stress Kinase (AID 2282921); settings: HepG2 stress kinase (phospho-c-Jun) imaging, actives raise or lower the signal
In short: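 Dose 0.39–200 uM (10 pts, duplicate), 0.5% DMSO; 72 h; fix 3.7% formaldehyde 30 min RT; Triton permeabilize; anti-phospho-c-Jun/Cy3 + Hoechst 60 min RT; image 20x; fit gain/loss vs DMSO.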

[8] = APR_HepG2_StressKinase_24hr: Apredica 24-hour HepG2 Assay for Stress Kinase (AID 2282922); settings: HepG2 stress kinase (phospho-c-Jun) imaging, actives raise or lower the signal
In short: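 HepG2 cells exposed 24 hr to compound at 0.39–200 uM (10 concentrations, duplicate), 0.5% v/v DMSO final. Fixed in 3.7% formaldehyde, permeabilized with Triton X-100, immunolabeled for phospho-c-Jun with Hoechst 33342; HCS fluorescence imaging, bidirectional fit versus DMSO.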

[9] = APR_HepG2_p53Act_72hr: Apredica 72-hour HepG2 Assay for p53 Activation (AID 2282923); settings: high-content imaging, actives raise or lower the signal;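 also: average cellular p53 protein immunofluorescence intensity in HepG2 cells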
In short: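 10-pt conc. 0.39–200 uM, duplicate, 0.5% DMSO; 72 hr exposure; 3.7% formaldehyde fix, 0.5% Triton perm; sheep anti-p53/Cy5 + Hoechst; ArrayScan 20x, 6 images/well; gain/loss fit vs DMSO.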

[10] = APR_HepG2_MitoMass_72hr: Apredica 72-hour HepG2 Assay for Mitochondrial Mass (AID 2282924); settings: high-content imaging, actives raise or lower the signal;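 also: MitoTracker Red CMXRos stain intensity per cell imaged as mitochondrial mass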
In short: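 HepG2 cells were exposed for 72 hr to compounds at 0.39–200 uM (ten concentrations, duplicate, 0.5% v/v DMSO final). Live cells were stained with 250 nM MitoTracker Red CMXRos for 30 min, then fixed in 3.7% formaldehyde and imaged by HCS fluorescence.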

[11] = APR_HepG2_NuclearSize_72hr: Apredica 72-hour HepG2 Assay for Nuclear Size (AID 2282925); settings: high-content imaging, actives raise or lower the signal
In short: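 HepG2 cells were exposed to compounds at ten concentrations from 0.39 to 200 uM (duplicate, 0.5% DMSO final) for 72 hr. After fixation in 3.7% formaldehyde, nuclei were stained with Hoechst 33342 (2 ug/mL) and imaged at 20x.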

[12] = ATG_CMV_CIS: Attagene CIS-FACTORIAL HepG2 Assay for human CMV (Internal Marker) (AID 2282928); settings: HepG2 CMV promoter reporter, transcription factor profiling; actives raise or lower the signal;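 also: endpoint acts as a background internal control marker rather than a target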
In short: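 HepG2 cells transiently transfected with multiple cis-regulated reporter units; 24 h compound exposure. Reporter mRNA quantified by RT-PCR, 6-FAM primer-extension labeling, HpaI digestion and capillary electrophoresis; bidirectional fitting against DMSO baseline.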

[13] = ATG_DR4_LXR_CIS: Attagene CIS-FACTORIAL HepG2 Assay for human Liver X Receptor (LXR), DR4 submotif (AID 2282929); settings: HepG2 Attagene DR4 cis-reporter, mRNA transcription; actives raise or lower the signal
In short: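 Endogenous factor activity at a DR4 cis-element is read as reporter mRNA in transiently transfected HepG2 cells. Exposure lasts 24 h; transcripts are amplified, fluorescently labelled and sized by capillary electrophoresis, with DMSO as baseline.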

[14] = target: Aryl hydrocarbon receptor (Homo sapiens) (UniProt P35869); assay: ATG_Ahr_CIS: Attagene CIS-FACTORIAL HepG2 Assay for human Aryl Hydrocarbon Receptor (Ahr) (AID 2282930); settings: HepG2 AhR cis-factorial reporter transcription; actives raise or lower the signal
In short: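 Values derive from bidirectional fitting against DMSO negative control. Underlying signal: cis-element reporter mRNA in transiently transfected HepG2, harvested 24 h post-dose and measured by RT-PCR plus capillary electrophoresis.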

[15] = ATG_AP_1_CIS: Attagene CIS-FACTORIAL HepG2 Assay for human Activator Protein 1 (AP-1) (AID 2282931); settings: HepG2 Attagene cis-factorial AP-1 reporter mRNA; actives raise or lower the signal
In short: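 Fluorescence of labelled PCR fragments separated by capillary electrophoresis gives reporter mRNA levels. HepG2 with transfected cis-regulated reporter units, 24 h exposure; DMSO serves as baseline for bidirectional curve fits.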

[16] = ATG_BRE_CIS: Attagene CIS-FACTORIAL HepG2 Assay for human Bone Morphogenetic Protein (BMP) Response Element (BRE) (AID 2282933); settings: HepG2 BMP response element reporter, Attagene transcription factor profiling; actives raise or lower the signal
In short: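 After a 24 h chemical treatment, transiently transfected HepG2 cells were lysed for RNA; reporter transcripts were quantified by fluorescent RT-PCR and capillary electrophoresis, normalised to DMSO.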

[17] = target: Retinoic acid receptor alpha (Homo sapiens) (UniProt P10276); assay: ATG_DR5_RAR_CIS: Attagene CIS-FACTORIAL HepG2 Assay for human Retinoic Acid Receptor Alpha (RARE), DR5 submotif (AID 2282934); settings: HepG2 Attagene cis-factorial RARE DR5 reporter, mRNA; actives raise or lower the signal
In short: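 Endpoint fitted in both directions relative to DMSO as negative control. It reflects DR5 cis-element reporter mRNA induction in transiently transfected HepG2 cells, measured 24 h after dosing through RT-PCR and fluorescent capillary electrophoresis.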

[18] = ATG_CRE_CIS: Attagene CIS-FACTORIAL HepG2 Assay for human cAMP Responsive Element (CRE) binding protein 3 (AID 2282926); settings: HepG2 CRE cis-reporter, Attagene multiplexed mRNA; actives raise or lower the signal
In short: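 HepG2 cells transiently transfected with cis-element-driven multiple reporter transcription units; CRE reporter mRNA measured 24 h after dosing by RT-PCR, 6-FAM labelling, HpaI digestion and capillary electrophoresis. Bidirectional fit versus DMSO baseline.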

[19] = target: CCAAT/enhancer-binding protein beta (Homo sapiens) (UniProt P17676); assay: ATG_C_EBP_CIS: Attagene CIS-FACTORIAL HepG2 Assay for human CCAAT/Enhancer Binding Protein (C/EBP) beta (AID 2282927); settings: HepG2 Attagene cis-factorial transcription factor reporter; actives raise or lower the signal
In short: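 Following a 24 h incubation with test chemical, transfected HepG2 cells yielded RNA whose reporter transcripts were quantified by RT-PCR and fluorescent capillary electrophoresis, with DMSO serving as baseline for bidirectional fitting.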

[20] = ATG_AP_2_CIS: Attagene CIS-FACTORIAL HepG2 Assay for human Activator Protein 2 (AP-2) (AID 2282932); settings: HepG2 AP-2 cis-reporter, Attagene transcription factor profiling; actives raise or lower the signal
In short: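 Bidirectional curve fitting against DMSO was applied to reporter mRNA signals from HepG2 cells 24 h after dosing. Cis-promoter reporter units, transiently transfected, were read by RT-PCR plus capillary electrophoresis.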

Measured: AC50

Chain of Retinoic acid receptor alpha (Homo sapiens) (P10276 whole entry, looked up): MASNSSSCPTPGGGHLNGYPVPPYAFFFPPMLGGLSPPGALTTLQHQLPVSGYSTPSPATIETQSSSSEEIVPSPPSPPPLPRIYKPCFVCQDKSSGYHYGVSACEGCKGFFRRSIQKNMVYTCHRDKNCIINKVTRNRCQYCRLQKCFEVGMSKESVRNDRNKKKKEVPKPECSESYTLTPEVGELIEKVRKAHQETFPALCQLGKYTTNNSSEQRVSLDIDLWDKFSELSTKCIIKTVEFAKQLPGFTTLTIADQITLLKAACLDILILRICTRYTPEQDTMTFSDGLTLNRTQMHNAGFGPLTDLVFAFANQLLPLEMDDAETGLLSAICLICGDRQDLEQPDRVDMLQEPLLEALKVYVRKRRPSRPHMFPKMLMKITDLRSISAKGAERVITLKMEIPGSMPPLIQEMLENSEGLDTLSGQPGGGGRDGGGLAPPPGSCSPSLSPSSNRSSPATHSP
Chain of Aryl hydrocarbon receptor (Homo sapiens) (P35869 whole entry, looked up): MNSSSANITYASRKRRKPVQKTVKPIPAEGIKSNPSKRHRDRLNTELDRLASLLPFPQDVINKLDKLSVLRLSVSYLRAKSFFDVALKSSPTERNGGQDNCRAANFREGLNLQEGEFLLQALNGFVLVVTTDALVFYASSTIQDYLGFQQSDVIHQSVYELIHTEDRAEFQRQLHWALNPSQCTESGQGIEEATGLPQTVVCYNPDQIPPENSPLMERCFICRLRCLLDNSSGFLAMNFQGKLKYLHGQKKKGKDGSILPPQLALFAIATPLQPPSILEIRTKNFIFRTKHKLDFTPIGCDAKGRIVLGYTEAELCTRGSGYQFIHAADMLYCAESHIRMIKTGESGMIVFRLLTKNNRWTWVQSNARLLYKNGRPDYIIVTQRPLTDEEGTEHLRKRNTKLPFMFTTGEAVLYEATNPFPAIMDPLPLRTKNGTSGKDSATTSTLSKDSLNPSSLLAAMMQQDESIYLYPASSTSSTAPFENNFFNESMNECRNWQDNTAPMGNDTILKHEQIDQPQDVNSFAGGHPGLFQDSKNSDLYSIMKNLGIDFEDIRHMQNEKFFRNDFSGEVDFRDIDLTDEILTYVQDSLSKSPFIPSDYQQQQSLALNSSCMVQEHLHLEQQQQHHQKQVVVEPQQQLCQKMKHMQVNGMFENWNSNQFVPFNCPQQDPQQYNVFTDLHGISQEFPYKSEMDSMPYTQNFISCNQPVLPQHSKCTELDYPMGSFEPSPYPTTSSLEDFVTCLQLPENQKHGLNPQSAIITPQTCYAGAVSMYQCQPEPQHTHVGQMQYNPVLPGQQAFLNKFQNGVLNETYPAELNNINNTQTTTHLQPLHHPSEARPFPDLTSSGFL
Chain of CCAAT/enhancer-binding protein beta (Homo sapiens) (P17676 whole entry, looked up): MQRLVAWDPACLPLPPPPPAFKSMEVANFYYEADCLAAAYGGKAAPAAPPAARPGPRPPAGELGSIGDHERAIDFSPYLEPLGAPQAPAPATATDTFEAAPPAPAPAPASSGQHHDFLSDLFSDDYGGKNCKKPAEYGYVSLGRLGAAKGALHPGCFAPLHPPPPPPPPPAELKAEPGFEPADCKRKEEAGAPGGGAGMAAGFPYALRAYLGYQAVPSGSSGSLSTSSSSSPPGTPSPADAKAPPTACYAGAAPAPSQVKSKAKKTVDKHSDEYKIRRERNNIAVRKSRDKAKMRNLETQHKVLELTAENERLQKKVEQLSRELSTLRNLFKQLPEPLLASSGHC

COc1ccc(C)cc1N
active: [14] 100000 nM
not listed: [18] | [19] | [20]
inactive: all other assays above

Oc1ccc2ccccc2c1N=Nc1ccccc1
active: [1] 606 nM | [2] 2490 nM | [10] 80.6 nM | [14] 10.5 nM
not listed: [20]
inactive: all other assays above

CCCCC(CC)COC(=O)CC(C(=O)OCC(CC)CCCC)S(=O)(=O)O (centres undefined)
active: [1] 141000 nM | [2] 108000 nM | [3] 112000 nM | [4] 80800 nM | [6] 102000 nM | [9] 103000 nM
not listed: [20]
inactive: all other assays above

COc1ccc2c(c1)c(CC(=O)O)c(C)n2C(=O)c1ccc(Cl)cc1
not listed: [19] | [20]
inactive: all other assays above

COc1cccc2c1C(=O)c1c(O)c3c(c(O)c1C2=O)C[C@@](O)(C(=O)CO)C[C@@H]3O[C@H]1C[C@H](N)[C@H](O)[C@H](C)O1
inactive: [3] | [11] | [18] | [19] | [14] | [16] | [17]
active: [1] 65.3 nM | [2] 1480 nM | [4] 1370 nM | [5] 700 nM | [6] 3170 nM | [7] 17600 nM | [8] 8800 nM | [9] 177 nM | [12] 1190 nM | [13] 957 nM | [15] 2150 nM | [20] 3750 nM

CCCCN(CCCC)CCCC
not listed: [10] | [17]
inactive: all other assays above

C[Si]1(C)O[Si](C)(C)O[Si](C)(C)O[Si](C)(C)O1
active: [13] 49600 nM
not listed: [17]
inactive: all other assays above
